# From PubChem BioAssay (NCATS)
# Inconclusive results are not listed. A call without a number means that no potency is given here. The source made the active and inactive calls. Calls follow the shape of the dose curve; as a rule, active = well fitted inhibition curve with a large enough effect; inconclusive = small, poorly fitted or top-dose-only effect; inactive = flat fitted curve, though single readings scatter.
# Tested on: JCK
# Assay: qHTS profiling for inhibitors of Plasmodium falciparum proliferation (AID 504749); also: nearly all actives have a fitted effect of over 60% in size
# Conditions: P. falciparum in erythrocytes, SYBR Green DNA, 72 h; series mostly up to 28.7 µM
# Method in brief: (§1)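 Infected RBCs, 0.3% parasitemia/2.5% Hct final; cpd 72 h, 37 C, 5% CO2; lysis buffer with saponin/triton/SYBR Green I, o/n RT dark; FI 485/535; norm. to artemisinin (0.29 uM) and DMSO.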
# Potency is read from the fitted curve at half-maximal effect.
row,SMILES,Potency
1,C[C@H](N)Cc1ccccc1,inactive
2,C[C@]12C=CC(=O)C=C1CC[C@@H]1C2CC[C@]2(C)OC(=O)CCC12 (stereo not given in full),inactive
3,OCC(O)[C@H]1O[C@@H]2O[C@H](C(Cl)(Cl)Cl)O[C@@H]2[C@H]1O (stereo not given in full),inactive
4,CC1(C)[C@@H](C=C(Cl)Cl)[C@@H]1C(=O)OCc1c(F)c(F)cc(F)c1F,inactive
5,CC1(C)S[C@@H]2[C@H](N)C(=O)N2C1C(=O)O (stereo not given in full),inactive
6,C=C1Nc2ccccc2C(=O)N1c1ccccc1C,inactive
7,CC1OC(O[C@H]2C[C@@H](O)[C@]3(CO)[C@@H]4C(CC[C@]3(O)C2)[C@@]2(O)CC[C@H](C3=CC(=O)OC3)[C@@]2(C)C[C@H]4O)C(O)C(O)C1O (stereo not given in full),inactive
8,O=[N+]([O-])OC1CO[C@H]2C(O[N+](=O)[O-])COC12 (stereo not given in full),inactive
9,CCOC(=O)/C=C(C)/C=C/CC(C)CCCC(C)C (stereo not given),inactive
10,[S]=[Sb][S][Sb]=[S],inactive
11,CN1C2CCC1C(C(=O)O)C(OC(=O)c1ccccc1)C2 (stereo not given),inactive
12,Cc1ccc2c(c1)[C@@H]1CN(C)CC[C@H]1N2,inactive
13,Nc1nc(O)c(-c2ccccc2)o1,inactive
14,C=CC[N+]1(C)CCC23c4c5ccc(O)c4O[C@H]2C(=O)CC[C@@]3(O)C1C5 (stereo not given in full),inactive
15,OC[C@@H](O)[C@H]1O[C@@H]2OC(C(Cl)(Cl)Cl)O[C@H]2[C@H]1O (stereo not given in full),inactive
16,CCCCCCC(=O)O[C@H]1CC[C@H]2[C@@H]3CCC4CC(=O)C=C(C)[C@]4(C)[C@H]3CC[C@]12C (stereo not given in full),inactive
17,Cc1cc(C)cc(C(=O)OC2CC3CCC(C2)N3C)c1 (stereo not given),inactive
18,CCCN1CCCC2Cc3nc(N)ncc3CC21 (stereo not given),inactive
19,COc1ccc2c3c1O[C@H]1[C@@H](O)C=C[C@H]4C(C2)NCCC341 (stereo not given in full),inactive
20,CCCCCC(O)C1C(=O)OC(C)C(O)\C=C/C=C\C=C/C=C\C=C(\C)C(O)C(O)C(O)CC(O)CC(O)CC(O)CC(O)CC1O (stereo not given),inactive
21,CCCCCc1cc(O)c2c(c1)OC(C)(C)C1CC=C(C)CC21 (stereo not given),11.2 µM (active)

# Tested on: N140
# Assay: as above
# Conditions: P. falciparum in erythrocytes, SYBR Green DNA, 72 h; series mostly up to 28.7 µM
# Method in brief: as §1
row,SMILES,Potency
1,C[C@H](N)Cc1ccccc1,inactive
2,C[C@]12C=CC(=O)C=C1CC[C@@H]1C2CC[C@]2(C)OC(=O)CCC12 (stereo not given in full),inactive
3,OCC(O)[C@H]1O[C@@H]2O[C@H](C(Cl)(Cl)Cl)O[C@@H]2[C@H]1O (stereo not given in full),inactive
4,CC1(C)[C@@H](C=C(Cl)Cl)[C@@H]1C(=O)OCc1c(F)c(F)cc(F)c1F,inactive
5,CC1(C)S[C@@H]2[C@H](N)C(=O)N2C1C(=O)O (stereo not given in full),inactive
6,C=C1Nc2ccccc2C(=O)N1c1ccccc1C,inactive
7,CC1OC(O[C@H]2C[C@@H](O)[C@]3(CO)[C@@H]4C(CC[C@]3(O)C2)[C@@]2(O)CC[C@H](C3=CC(=O)OC3)[C@@]2(C)C[C@H]4O)C(O)C(O)C1O (stereo not given in full),inactive
8,O=[N+]([O-])OC1CO[C@H]2C(O[N+](=O)[O-])COC12 (stereo not given in full),inactive
9,CCOC(=O)/C=C(C)/C=C/CC(C)CCCC(C)C (stereo not given),inactive
10,[S]=[Sb][S][Sb]=[S],inactive
11,CN1C2CCC1C(C(=O)O)C(OC(=O)c1ccccc1)C2 (stereo not given),inactive
12,C[C@@H]1CC[C@H]2[C@@H](C)C(=O)O[C@@H]3OC4(C)CC[C@@H]1C32OO4 (stereo not given in full),0.0056 µM (active)
13,Cc1ccc2c(c1)[C@@H]1CN(C)CC[C@H]1N2,inactive
14,Nc1nc(O)c(-c2ccccc2)o1,inactive
15,C=CC[N+]1(C)CCC23c4c5ccc(O)c4O[C@H]2C(=O)CC[C@@]3(O)C1C5 (stereo not given in full),inactive
16,OC[C@@H](O)[C@H]1O[C@@H]2OC(C(Cl)(Cl)Cl)O[C@H]2[C@H]1O (stereo not given in full),inactive
17,CCCCCCC(=O)O[C@H]1CC[C@H]2[C@@H]3CCC4CC(=O)C=C(C)[C@]4(C)[C@H]3CC[C@]12C (stereo not given in full),inactive
18,Cc1cc(C)cc(C(=O)OC2CC3CCC(C2)N3C)c1 (stereo not given),inactive
19,CCCN1CCCC2Cc3nc(N)ncc3CC21 (stereo not given),inactive
20,COc1ccc2c3c1O[C@H]1[C@@H](O)C=C[C@H]4C(C2)NCCC341 (stereo not given in full),inactive
21,CCCCCC(O)C1C(=O)OC(C)C(O)\C=C/C=C\C=C/C=C\C=C(\C)C(O)C(O)C(O)CC(O)CC(O)CC(O)CC(O)CC1O (stereo not given),inactive
22,CCCCCc1cc(O)c2c(c1)OC(C)(C)C1CC=C(C)CC21 (stereo not given),1.12 µM (active)

# Tested on: P93_24
# Assay: as above
# Conditions: P. falciparum in erythrocytes, SYBR Green DNA, 72 h; series mostly up to 28.7 µM
# Method in brief: as §1
row,SMILES,Potency
1,C[C@H](N)Cc1ccccc1,inactive
2,C[C@]12C=CC(=O)C=C1CC[C@@H]1C2CC[C@]2(C)OC(=O)CCC12 (stereo not given in full),inactive
3,OCC(O)[C@H]1O[C@@H]2O[C@H](C(Cl)(Cl)Cl)O[C@@H]2[C@H]1O (stereo not given in full),inactive
4,CC1(C)[C@@H](C=C(Cl)Cl)[C@@H]1C(=O)OCc1c(F)c(F)cc(F)c1F,inactive
5,CC1(C)S[C@@H]2[C@H](N)C(=O)N2C1C(=O)O (stereo not given in full),inactive
6,C=C1Nc2ccccc2C(=O)N1c1ccccc1C,inactive
7,CC1OC(O[C@H]2C[C@@H](O)[C@]3(CO)[C@@H]4C(CC[C@]3(O)C2)[C@@]2(O)CC[C@H](C3=CC(=O)OC3)[C@@]2(C)C[C@H]4O)C(O)C(O)C1O (stereo not given in full),inactive
8,O=[N+]([O-])OC1CO[C@H]2C(O[N+](=O)[O-])COC12 (stereo not given in full),inactive
9,CCOC(=O)/C=C(C)/C=C/CC(C)CCCC(C)C (stereo not given),inactive
10,[S]=[Sb][S][Sb]=[S],inactive
11,CN1C2CCC1C(C(=O)O)C(OC(=O)c1ccccc1)C2 (stereo not given),inactive
12,C[C@@H]1CC[C@H]2[C@@H](C)C(=O)O[C@@H]3OC4(C)CC[C@@H]1C32OO4 (stereo not given in full),0.0035 µM (active)
13,Cc1ccc2c(c1)[C@@H]1CN(C)CC[C@H]1N2,inactive
14,Nc1nc(O)c(-c2ccccc2)o1,inactive
15,C=CC[N+]1(C)CCC23c4c5ccc(O)c4O[C@H]2C(=O)CC[C@@]3(O)C1C5 (stereo not given in full),inactive
16,OC[C@@H](O)[C@H]1O[C@@H]2OC(C(Cl)(Cl)Cl)O[C@H]2[C@H]1O (stereo not given in full),inactive
17,CCCCCCC(=O)O[C@H]1CC[C@H]2[C@@H]3CCC4CC(=O)C=C(C)[C@]4(C)[C@H]3CC[C@]12C (stereo not given in full),inactive
18,Cc1cc(C)cc(C(=O)OC2CC3CCC(C2)N3C)c1 (stereo not given),inactive
19,CCCN1CCCC2Cc3nc(N)ncc3CC21 (stereo not given),inactive
20,COc1ccc2c3c1O[C@H]1[C@@H](O)C=C[C@H]4C(C2)NCCC341 (stereo not given in full),inactive
21,CCCCCC(O)C1C(=O)OC(C)C(O)\C=C/C=C\C=C/C=C\C=C(\C)C(O)C(O)C(O)CC(O)CC(O)CC(O)CC(O)CC1O (stereo not given),inactive
22,CCCCCc1cc(O)c2c(c1)OC(C)(C)C1CC=C(C)CC21 (stereo not given),2.51 µM (active)
